From PubChem BioAssay AID1159580 (chemical genetic matrix, 2015)
The whole screen tested about 5,500 compounds, of which about 2,000 (36%) were called active. Not shown: some 18% with an inconclusive outcome. Rule as the data show it: active = normalized growth mostly below about 0.91 (no sharp cut-off); inconclusive = no clear call, values can overlap the other calls; inactive = mostly above about 0.92. Some of the results follow.

Assay: chemical genetic growth profiling, strain panel (AID 1159580);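 also: tested at 20 µM; growth read once vehicle control cultures reached saturation at 30 °C; 1 = growth at the plate median or of vehicle wells; lower values mean less growth of the strain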
Conditions: S. cerevisiae deletion strains, growth OD

Measured: normalized growth

Cc1nc(N=Nc2ccc(C(=O)O)cc2)c(COP(=O)(O)O)c(C=O)c1O
inactive: locus YAL040C, strain CLN3, stronger effect = lower value 0.978 | locus YCL061C, strain MRC1 (second series), stronger effect = lower value 1.01 | locus YDR150W, strain NUM1, stronger effect = lower value 1.02 | locus YDR363W, strain ESC2, stronger effect = lower value 1 | locus YER002W, strain NOP16, stronger effect = lower value 1.02 | locus YMR263W, strain SAP30, stronger effect = lower value 1.01 | locus YMR307W, strain GAS1, stronger effect = lower value 1.04 | locus YNL128W, strain TEP1, stronger effect = lower value 0.99 | locus YNL175C, strain NOP13, stronger effect = lower value 1.01 | locus YNL197C, strain WHI3, stronger effect = lower value 1.01 | locus YNL224C, strain SQS1, stronger effect = lower value 1.01 | locus YOR083W, strain WHI5 (second series), stronger effect = lower value 1.03 | locus YPL055C, strain LGE1, stronger effect = lower value 1.01 | locus YPL241C, strain CIN2, stronger effect = lower value 1.01

COC(=O)C1=COC(OC2OC(CO)C(O)C(O)C2O)C2C(C)CC(=O)C12O (centres undefined)
inactive: locus YAL021C, strain ccr4, stronger effect = lower value 0.942 | locus YAL026C, strain drs2, stronger effect = lower value 0.994 | locus YAL030W, strain snc1, stronger effect = lower value 0.975 | locus YBL061C, strain skt5, stronger effect = lower value 0.991 | locus YBR009C, strain hhf1, stronger effect = lower value 0.944 | locus YBR023C, strain chs3, stronger effect = lower value 0.986 | locus YBR171W, strain sec66, stronger effect = lower value 0.983 | locus YBR231C, strain swc5, stronger effect = lower value 1.02 | locus YBR279W, strain paf1, stronger effect = lower value 0.995 | locus YCL011C, strain gbp2, stronger effect = lower value 0.982 | locus YCL016C, strain dcc1, stronger effect = lower value 0.978 | locus YCL069W, strain vba3, stronger effect = lower value 0.987 | locus YCR088W, strain abp1, stronger effect = lower value 1 | locus YDL005C, strain med2, stronger effect = lower value 0.986 | locus YDL040C, strain nat1, stronger effect = lower value 0.994 | locus YDR001C, strain nth1, stronger effect = lower value 0.965 | locus YDR069C, strain doa4, stronger effect = lower value 0.985 | locus YDR137W, strain rgp1, stronger effect = lower value 0.982 | locus YDR159W, strain sac3, stronger effect = lower value 1.03 | locus YDR195W, strain ref2 0.989 | locus YDR297W, strain sur2, stronger effect = lower value 0.993 | locus YDR334W, strain swr1, stronger effect = lower value 0.959 | locus YDR335W, strain msn5, stronger effect = lower value 0.994 | locus YDR392W, strain spt3, stronger effect = lower value 0.898 | locus YEL003W, strain gim4, stronger effect = lower value 0.989 | locus YEL037C, strain rad23, stronger effect = lower value 0.984 | locus YEL061C, strain CIN8 (second series), stronger effect = lower value 0.984 | locus YER015W, strain faa2, stronger effect = lower value 0.977 | locus YER016W, strain bim1, stronger effect = lower value 0.985 | locus YER111C, strain swi4, stronger effect = lower value 0.987 | locus YER155C, strain BEM2 (second series), stronger effect = lower value 1.01 | locus YFR010W, strain ubp6, stronger effect = lower value 0.989 | locus YGL167C, strain pmr1, stronger effect = lower value 0.966 | locus YGL173C, strain kem1, stronger effect = lower value 0.997 | locus YGL227W, strain vid30, stronger effect = lower value 0.991 | locus YGL240W, strain doc1, stronger effect = lower value 1.01 | locus YGL253W, strain hxk2, stronger effect = lower value 1.01 | locus YHR013C, strain ard1, stronger effect = lower value 0.953 | locus YHR027C, strain rpn1, stronger effect = lower value 0.967 | locus YHR142W, strain chs7, stronger effect = lower value 0.993 | locus YJL092W, strain hpr5, stronger effect = lower value 0.983 | locus YJL095W, strain BCK1 (second series), stronger effect = lower value 0.982 | locus YJL115W, strain asf1, stronger effect = lower value 0.972 | locus YJL129C, strain trk1, stronger effect = lower value 1 | locus YJL154C, strain vps35, stronger effect = lower value 0.978 | locus YJL164C, strain tpk1, stronger effect = lower value 0.946 | locus YJL166W, strain qcr8, stronger effect = lower value 0.975 | locus YKL160W, strain elf1, stronger effect = lower value 0.979 | locus YKR026C, strain gcn3, stronger effect = lower value 0.986 | locus YKR091W, strain srl3, stronger effect = lower value 0.978 | locus YLL001W, strain dnm1, stronger effect = lower value 1.01 | locus YLL026W, stronger effect = lower value 0.987 | locus YLL041C, strain sdh2, stronger effect = lower value 0.98 | locus YLR027C, strain aat2, stronger effect = lower value 1.01 | locus YLR221C, strain rsa3, stronger effect = lower value 1.03 | locus YLR258W, strain gsy2, stronger effect = lower value 0.993 | locus YLR262C, strain YPT6 (second series), stronger effect = lower value 0.984 | locus YLR320W, strain mms22, stronger effect = lower value 1.03 | locus YLR342W, strain FKS1, stronger effect = lower value 0.999 | locus YLR357W, strain rsc2, stronger effect = lower value 0.975 | locus YLR370C, strain arc18, stronger effect = lower value 1.01 | locus YLR384C, strain iki3, stronger effect = lower value 0.998 | locus YML120C, strain ndi1, stronger effect = lower value 0.955 | locus YMR058W, strain fet3, stronger effect = lower value 0.987 | locus YMR125W, strain sto1, stronger effect = lower value 0.937 | locus YMR129W, stronger effect = lower value 0.975 | locus YMR205C, strain PFK2, stronger effect = lower value 0.945 | locus YMR231W, strain pep5, stronger effect = lower value 0.99 | locus YNL071W, strain lat1, stronger effect = lower value 0.974 | locus YNL209W, strain ssb2, stronger effect = lower value 1 | locus YNL248C, strain rpa49, stronger effect = lower value 1.03 | locus YNL322C, strain KRE1 (second series), stronger effect = lower value 0.978 | locus YNR049C, strain mso1, stronger effect = lower value 0.971 | locus YOR001W, strain rrp6, stronger effect = lower value 1.02 | locus YOR070C, strain gyp1, stronger effect = lower value 0.996 | locus YOR080W, strain dia2, stronger effect = lower value 0.992 | locus YOR083W, strain WHI5, stronger effect = lower value 0.98 | locus YOR106W, strain vam3, stronger effect = lower value 0.94 | locus YOR265W, strain rbl2, stronger effect = lower value 0.999 | locus YOR270C, strain vph1, stronger effect = lower value 1.02 | locus YOR290C, strain snf2, stronger effect = lower value 0.927 | locus YPL051W, strain arl3, stronger effect = lower value 0.999 | locus YPL078C, strain atp4, stronger effect = lower value 0.954 | locus YPL106C, strain sse1, stronger effect = lower value 0.959 | locus YPL240C, strain hsp82, stronger effect = lower value 0.986
